# Experimental data as given in the supplement of paper PMC10849652.
# Targets with a hit are over-represented here; the source holds about 8,800 in all. About 0.5% of all pairs of compound and target were hits. Values without a mark were called inactive.
# What was measured:
# Test in all cases: log2 fold change, soluble protein after heating vs DMSO (PISA); higher = thermal stabilisation; K562 lysate, 10 uM; active = over 0.2 and 3.5 SD of the protein, either way, in both replicates (recomputed)
# ibrutinib = compound: C=CC(=O)N1CCC[C@@H](n2nc(-c3ccc(Oc4ccccc4)cc3)c3c(N)ncnc32)C1 [ibrutinib]
# Procedure, shortened: (§1)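 Log-two fold change in thermal stability relative to solvent controls is reported from duplicates. For each sample, crude K562 extract from dounce-homogenised pellets in PBS pH 7.4 with 1 mM MgCl2, at 1 mg/mL protein, was treated with 10 μM compound for 30 min. Aliquots heated for 3 min across 48°C-58°C were pooled, brought to 0.5% NP-40 at 4°C and cleared at 21,000xg for 90 min. The supernatant was quantified by TMTpro 16plex LC-MS/MS with channel sums equalised.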
# [1] = compound: CC(=O)c1cnc2ccc(-c3cc(Cl)c(O)c(Cl)c3)nc2c1N[C@H]1CC[C@H](CN(C)C)CC1
# Procedure, shortened: as §1
# ralimetinib = compound: CC(C)(C)Cn1c(N)nc2ccc(-c3[nH]c(C(C)(C)C)nc3-c3ccc(F)cc3)nc21 [ralimetinib]
# Procedure, shortened: as §1
# [2] = compound: CC(C)(O)CC(=O)NCCn1ccc2ncnc(Nc3ccc(Oc4cccc(C(F)(F)F)c4)c(Cl)c3)c21
# Procedure, shortened: as §1
# [3] = compound: CC(C)C1=C2N=C(C=C(N2N=C1)NCC3=CC=CC=C3)NCCCCCCN
# Procedure, shortened: as §1
# [4] = compound: CC1=C(C2=C(C=C1)C(=O)C3=CC=CC=C3N2CCCN)C
# Procedure, shortened: as §1
# [5] = compound: CC1=C(C=C(C=C1)NC(=O)C2=CC(=CC=C2)C(C)(C)C#N)NC3=CC4=C(C=C3)N=CN(C4=O)C
# Procedure, shortened: as §1
# [6] = compound: CC1=C(C=C(C=C1)NC(=O)C2=CC(=CC=C2)N(C)C)NC(=O)C3=CC=C(C=C3)O
# Procedure, shortened: as §1
# [7] = compound: CC1=CC=C(C=C1)SC2=C3C=C(SC3=CN=C2)C(=O)N
# Procedure, shortened: as §1
# vemurafenib = compound: CCCS(=O)(=O)Nc1ccc(F)c(C(=O)c2c[nH]c3ncc(-c4ccc(Cl)cc4)cc23)c1F [vemurafenib]
# Procedure, shortened: as §1
# [8] = compound: CCCS(=O)(=O)Nc1ccc(F)c(C(=O)c2c[nH]c3ncc(Cl)cc23)c1F
# Procedure, shortened: as §1
# barasertib = compound: CCN(CCCOc1ccc2c(Nc3cc(CC(=O)Nc4cccc(F)c4)[nH]n3)ncnc2c1)CCOP(=O)(O)O [barasertib]
# Procedure, shortened: as §1
# [9] = compound: CC[C@@H]1C(=O)N(C)c2cnc(Nc3ccc(C(=O)NC4CCN(C)CC4)cc3OC)nc2N1C1CCCC1
# Procedure, shortened: as §1
# volasertib = compound: CC[C@@H]1C(=O)N(C)c2cnc(Nc3ccc(C(=O)N[C@H]4CC[C@H](N5CCN(CC6CC6)CC5)CC4)cc3OC)nc2N1C(C)C [volasertib]
# Procedure, shortened: as §1
# [10] = compound: CCn1c(C(=O)N(C2CC2)C2CC2)cc2c3c(ncn3C)c(Nc3cc(C)n(C)n3)nc21
# Procedure, shortened: as §1
# [11] = compound: CCn1cc(-c2ccnc3[nH]c(-c4cccc(CN(C)C)c4)cc23)c(-c2ccc(NC(=O)N(C)C)cc2)n1
# Procedure, shortened: as §1
# [12] = compound: CN1CCC(CNc2ccc3ncc(-c4cccc(OC(F)(F)F)c4)n3n2)CC1
# Procedure, shortened: as §1
# saracatinib = compound: CN1CCN(CCOc2cc(OC3CCOCC3)c3c(Nc4c(Cl)ccc5c4OCO5)ncnc3c2)CC1 [saracatinib]
# Procedure, shortened: as §1
# sotrastaurin = compound: CN1CCN(c2nc(C3=C(c4c[nH]c5ccccc45)C(=O)NC3=O)c3ccccc3n2)CC1 [sotrastaurin]
# Procedure, shortened: as §1
# [13] = compound: CC1=C(C(CC(=O)N1)C2=CC=C(C=C2)C(F)(F)F)C(=O)NC3=C(C=C4C(=C3)C=NN4)F
# Procedure, shortened: as §1
# Sequence of UniProt Q9P0K8 (Q9P0K8 whole entry, looked up): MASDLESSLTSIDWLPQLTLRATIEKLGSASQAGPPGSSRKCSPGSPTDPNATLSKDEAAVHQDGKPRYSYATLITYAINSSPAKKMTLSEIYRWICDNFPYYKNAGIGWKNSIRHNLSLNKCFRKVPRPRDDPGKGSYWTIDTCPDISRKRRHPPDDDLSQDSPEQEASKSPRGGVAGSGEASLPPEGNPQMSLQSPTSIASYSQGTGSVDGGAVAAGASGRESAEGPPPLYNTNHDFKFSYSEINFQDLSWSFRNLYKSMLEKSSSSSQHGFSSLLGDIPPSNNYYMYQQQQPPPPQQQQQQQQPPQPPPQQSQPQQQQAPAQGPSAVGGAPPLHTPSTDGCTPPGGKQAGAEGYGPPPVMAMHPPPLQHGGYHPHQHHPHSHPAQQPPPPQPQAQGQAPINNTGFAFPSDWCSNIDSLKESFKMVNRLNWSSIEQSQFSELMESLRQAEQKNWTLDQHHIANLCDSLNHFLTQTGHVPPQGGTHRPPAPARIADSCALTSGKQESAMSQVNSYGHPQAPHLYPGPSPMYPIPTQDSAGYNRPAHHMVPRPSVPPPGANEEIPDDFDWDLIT
# Sequence of UniProt P0C2W1 (P0C2W1 whole entry, looked up): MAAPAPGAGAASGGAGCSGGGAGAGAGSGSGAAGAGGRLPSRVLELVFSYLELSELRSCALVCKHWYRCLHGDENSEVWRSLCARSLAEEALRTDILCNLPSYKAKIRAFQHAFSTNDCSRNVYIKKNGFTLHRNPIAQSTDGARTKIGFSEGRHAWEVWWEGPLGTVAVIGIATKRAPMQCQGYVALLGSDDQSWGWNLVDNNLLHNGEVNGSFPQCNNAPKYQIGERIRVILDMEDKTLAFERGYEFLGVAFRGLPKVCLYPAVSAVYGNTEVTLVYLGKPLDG
# Sequence of UniProt Q9NZJ0 (Q9NZJ0 whole entry, looked up): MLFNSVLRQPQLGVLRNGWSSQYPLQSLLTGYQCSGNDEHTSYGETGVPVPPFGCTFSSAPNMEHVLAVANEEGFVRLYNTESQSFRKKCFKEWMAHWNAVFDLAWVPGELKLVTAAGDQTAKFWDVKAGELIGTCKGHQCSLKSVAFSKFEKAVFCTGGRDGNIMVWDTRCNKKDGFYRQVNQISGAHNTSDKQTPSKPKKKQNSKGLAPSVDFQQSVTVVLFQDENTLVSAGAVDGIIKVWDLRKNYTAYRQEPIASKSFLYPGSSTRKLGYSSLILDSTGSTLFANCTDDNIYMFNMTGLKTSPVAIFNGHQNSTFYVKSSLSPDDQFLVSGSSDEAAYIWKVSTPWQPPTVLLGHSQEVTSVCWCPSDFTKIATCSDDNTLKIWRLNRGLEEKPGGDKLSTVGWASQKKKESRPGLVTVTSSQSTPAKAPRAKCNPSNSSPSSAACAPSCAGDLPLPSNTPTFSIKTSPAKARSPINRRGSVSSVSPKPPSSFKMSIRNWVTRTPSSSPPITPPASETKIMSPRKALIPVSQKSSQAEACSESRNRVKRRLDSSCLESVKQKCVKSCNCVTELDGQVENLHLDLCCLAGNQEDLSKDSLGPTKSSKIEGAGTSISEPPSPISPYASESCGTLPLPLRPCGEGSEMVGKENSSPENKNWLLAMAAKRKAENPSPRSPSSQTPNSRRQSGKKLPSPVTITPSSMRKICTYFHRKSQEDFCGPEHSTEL
# Sequence of UniProt Q13409 (Q13409 whole entry, looked up): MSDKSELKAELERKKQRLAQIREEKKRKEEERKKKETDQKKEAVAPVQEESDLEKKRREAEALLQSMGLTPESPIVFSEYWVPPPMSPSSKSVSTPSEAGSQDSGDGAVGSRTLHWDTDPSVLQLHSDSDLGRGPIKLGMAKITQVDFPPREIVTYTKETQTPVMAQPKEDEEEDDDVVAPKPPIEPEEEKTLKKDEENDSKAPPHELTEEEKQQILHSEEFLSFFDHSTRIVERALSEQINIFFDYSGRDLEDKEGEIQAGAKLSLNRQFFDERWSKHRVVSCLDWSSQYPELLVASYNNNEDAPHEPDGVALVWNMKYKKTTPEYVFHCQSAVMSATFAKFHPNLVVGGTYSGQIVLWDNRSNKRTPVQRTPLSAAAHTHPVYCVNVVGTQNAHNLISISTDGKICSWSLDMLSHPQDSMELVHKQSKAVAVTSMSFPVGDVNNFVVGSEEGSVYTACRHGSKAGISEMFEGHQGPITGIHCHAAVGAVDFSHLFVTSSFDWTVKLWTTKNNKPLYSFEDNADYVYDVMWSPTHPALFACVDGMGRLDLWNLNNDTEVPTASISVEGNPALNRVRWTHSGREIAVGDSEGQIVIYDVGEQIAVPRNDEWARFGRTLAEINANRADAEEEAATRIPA
# Sequence of UniProt Q96PY5 (Q96PY5 whole entry, looked up): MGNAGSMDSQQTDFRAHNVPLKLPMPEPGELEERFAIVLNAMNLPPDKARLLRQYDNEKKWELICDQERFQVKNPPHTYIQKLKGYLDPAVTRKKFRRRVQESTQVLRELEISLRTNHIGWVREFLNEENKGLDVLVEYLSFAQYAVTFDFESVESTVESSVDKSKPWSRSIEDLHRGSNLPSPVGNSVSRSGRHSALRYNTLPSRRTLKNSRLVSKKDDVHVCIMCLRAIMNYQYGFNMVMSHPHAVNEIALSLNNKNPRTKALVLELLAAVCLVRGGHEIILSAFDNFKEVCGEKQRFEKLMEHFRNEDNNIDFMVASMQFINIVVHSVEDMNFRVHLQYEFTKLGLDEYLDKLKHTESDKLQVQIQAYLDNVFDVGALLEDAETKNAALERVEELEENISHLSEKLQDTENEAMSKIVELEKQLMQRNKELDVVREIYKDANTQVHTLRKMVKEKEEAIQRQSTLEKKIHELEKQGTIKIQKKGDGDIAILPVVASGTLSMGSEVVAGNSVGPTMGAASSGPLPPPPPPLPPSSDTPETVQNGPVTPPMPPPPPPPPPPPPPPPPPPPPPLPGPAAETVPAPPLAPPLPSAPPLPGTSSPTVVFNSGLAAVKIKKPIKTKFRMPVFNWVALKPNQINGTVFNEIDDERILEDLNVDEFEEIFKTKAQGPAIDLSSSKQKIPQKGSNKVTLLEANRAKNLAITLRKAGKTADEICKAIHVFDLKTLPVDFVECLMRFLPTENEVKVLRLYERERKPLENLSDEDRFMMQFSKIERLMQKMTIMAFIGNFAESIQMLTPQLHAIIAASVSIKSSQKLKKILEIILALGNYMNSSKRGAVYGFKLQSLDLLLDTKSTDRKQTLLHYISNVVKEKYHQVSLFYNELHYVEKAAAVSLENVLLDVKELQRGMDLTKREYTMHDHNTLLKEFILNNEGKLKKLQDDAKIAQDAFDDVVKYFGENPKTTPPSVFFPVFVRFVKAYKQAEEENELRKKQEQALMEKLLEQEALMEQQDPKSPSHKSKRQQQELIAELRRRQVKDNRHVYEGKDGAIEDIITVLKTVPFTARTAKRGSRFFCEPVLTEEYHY
# Sequence of UniProt Q5HYJ3 (Q5HYJ3 whole entry, looked up): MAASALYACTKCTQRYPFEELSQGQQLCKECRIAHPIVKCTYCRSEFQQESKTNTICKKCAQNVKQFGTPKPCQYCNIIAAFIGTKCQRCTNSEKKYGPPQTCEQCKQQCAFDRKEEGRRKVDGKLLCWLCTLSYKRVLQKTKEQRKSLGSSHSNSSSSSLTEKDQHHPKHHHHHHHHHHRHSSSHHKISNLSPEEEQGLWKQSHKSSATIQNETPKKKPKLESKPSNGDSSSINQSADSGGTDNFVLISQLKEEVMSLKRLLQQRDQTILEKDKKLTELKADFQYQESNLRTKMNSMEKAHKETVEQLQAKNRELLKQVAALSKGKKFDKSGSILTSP
# Sequence of UniProt Q9UKR5 (Q9UKR5 whole entry, looked up): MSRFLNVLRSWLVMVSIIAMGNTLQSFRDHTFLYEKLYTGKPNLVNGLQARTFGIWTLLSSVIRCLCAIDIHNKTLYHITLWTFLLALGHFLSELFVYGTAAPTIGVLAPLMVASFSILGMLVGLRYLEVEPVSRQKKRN
# Sequence of UniProt P11171 (P11171 whole entry, looked up): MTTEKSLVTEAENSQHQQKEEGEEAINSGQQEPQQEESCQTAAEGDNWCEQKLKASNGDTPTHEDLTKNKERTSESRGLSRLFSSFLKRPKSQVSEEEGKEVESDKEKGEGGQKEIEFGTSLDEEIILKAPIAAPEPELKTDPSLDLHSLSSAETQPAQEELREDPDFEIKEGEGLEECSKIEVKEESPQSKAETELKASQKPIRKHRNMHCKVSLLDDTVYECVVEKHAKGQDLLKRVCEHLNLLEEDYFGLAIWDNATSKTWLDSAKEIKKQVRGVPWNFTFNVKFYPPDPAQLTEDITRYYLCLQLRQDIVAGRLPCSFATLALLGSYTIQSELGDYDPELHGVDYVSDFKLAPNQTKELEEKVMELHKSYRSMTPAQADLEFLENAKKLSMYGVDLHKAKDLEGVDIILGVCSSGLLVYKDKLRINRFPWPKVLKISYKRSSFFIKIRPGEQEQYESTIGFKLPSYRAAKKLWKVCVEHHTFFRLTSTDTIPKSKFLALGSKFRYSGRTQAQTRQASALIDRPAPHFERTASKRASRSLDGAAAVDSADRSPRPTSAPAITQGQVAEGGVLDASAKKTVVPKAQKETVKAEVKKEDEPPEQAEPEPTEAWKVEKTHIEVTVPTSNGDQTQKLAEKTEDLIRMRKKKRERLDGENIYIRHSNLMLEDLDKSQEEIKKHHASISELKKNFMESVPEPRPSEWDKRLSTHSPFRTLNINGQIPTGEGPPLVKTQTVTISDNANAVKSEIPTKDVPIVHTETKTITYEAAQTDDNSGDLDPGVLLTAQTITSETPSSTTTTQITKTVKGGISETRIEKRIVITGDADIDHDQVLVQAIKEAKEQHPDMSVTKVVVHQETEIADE
# Sequence of UniProt Q9NZC3 (Q9NZC3 whole entry, looked up): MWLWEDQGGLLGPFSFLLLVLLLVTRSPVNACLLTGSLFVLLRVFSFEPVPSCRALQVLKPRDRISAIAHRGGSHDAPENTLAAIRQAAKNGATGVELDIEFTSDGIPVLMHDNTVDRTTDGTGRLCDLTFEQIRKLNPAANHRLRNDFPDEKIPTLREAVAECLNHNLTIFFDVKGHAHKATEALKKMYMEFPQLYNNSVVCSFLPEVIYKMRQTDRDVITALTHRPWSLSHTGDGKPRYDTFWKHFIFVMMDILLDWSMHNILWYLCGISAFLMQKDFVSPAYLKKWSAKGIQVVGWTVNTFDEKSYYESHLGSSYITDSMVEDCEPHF
Target,log2 fold change (ibrutinib),log2 fold change [1],log2 fold change (ralimetinib),log2 fold change [2],log2 fold change [3],log2 fold change [4],log2 fold change [5],log2 fold change [6],log2 fold change [7],log2 fold change (vemurafenib),log2 fold change [8],log2 fold change (barasertib),log2 fold change [9],log2 fold change (volasertib),log2 fold change [10],log2 fold change [11],log2 fold change [12],log2 fold change (saracatinib),log2 fold change (sotrastaurin),log2 fold change [13]
GABPB1 isoform 3 (UniProt Q06547),0.085,-0.027,0.043,-0.068,0.121,0.099,-0.051,-0.042,0.03,0.057,0.074,0.141,-0.048,-0.11,-0.016,-0.042,-0.028,-0.006,-0.022,–
DST isoform 3 (UniProt Q03001),0.005,–,–,–,-0.01,–,–,–,–,–,–,0.041,0.052,–,–,1.48 (active),-0.213,–,–,–
FMNL2 isoform 3 (UniProt Q96PY5),–,-0.048,-0.02,0.185,0.065,0.071,0.116,0.048,-0.003,–,0.022,–,–,-0.013,-0.103,–,–,0.04,0.08,-0.056
FBXO45 (UniProt P0C2W1),0.207,0.075,0.173,0.045,0.043,–,0.064,0.018,0.081,-0.064,0.088,0.031,-0.077,-0.04,0.062,-0.002,0.037,–,0.028,0.015
GDE1 (UniProt Q9NZC3),-0.047,-0.017,0.067,0.026,0.025,-0.038,-0.036,-0.122,-0.014,–,0.038,0.108,0.107,0.092,0.005,1.04 (active),-0.455 (active),0.035,-0.064,–
EIF3I (UniProt Q5TFK1),–,0.266,–,–,–,–,–,–,-0.059,–,0.147,–,–,-0.112,–,-0.048,0.044,–,–,-0.661
DTL (UniProt Q9NZJ0),0.012,–,0.037,-0.024,-0.05,-0.104,0.071,-0.037,–,-0.007,–,0.044,–,–,0.02,0.065,-0.034,-0.1,-0.03,0.041
FAM53B (UniProt Q14153),0.037,–,-0.299,-0.084,0.037,0.161,-0.07,-0.263,–,0.046,–,0.009,0.071,–,0.059,-0.096,0.13,0.096,-0.149,0.098
DYNC1I2 isoform 2 (UniProt Q13409),-0.101,-0.032,-0.04,-0.032,-0.017,0.083,-0.019,-0.047,0.012,-0.073,0.042,-0.123,0.132,-0.039,0.035,-0.022,0.082,-0.077,0.006,–
ERG28 (UniProt Q9UKR5),0.064,-0.045,–,–,–,0.059,–,–,-0.004,–,-0.012,0.065,0.179,0.048,–,0.541,-0.497 (active),0.1,–,–
FAM111A (UniProt Q96PZ2),–,0.171,0.116,0.083,0.125,-0.106,-0.093,0.022,-0.244,-0.02,0.432 (active),–,-0.34,-0.045,0.112,–,–,0.055,-0.016,–
EVI5L isoform 2 (UniProt Q96CN4),–,–,–,–,–,–,–,–,–,–,–,–,–,–,–,0.057,-0.183,–,–,–
ELAVL4 (UniProt P26378),–,-0.04,0.065,0.064,0.026,-0.01,-0.005,-0.026,0.073,-0.045,0.035,–,-0.119,-0.038,0.054,-0.006,0.029,-0.052,0,-0.061
EWSR1 (UniProt H7BY36),-0.288,–,-0.073,-0.052,–,-0.126,0.071,0.39,–,-0.035,–,-0.055,0.095,–,-0.046,-0.056,-0.043,0.024,-0.02,–
"FBRSL1, A0A3B3IRR3",0.072,–,0.027,0.008,-0.075,0.183,-0.381 (active),0.012,–,0.132,–,0.055,0.069,–,0.085,0,-0.061,-0.028,-0.039,-0.01
FAM204A (UniProt Q9H8W3),–,–,-0.12,0.061,-0.117,–,0.174,-0.002,–,-0.003,–,–,–,–,0.059,0.273,-0.614 (active),–,-0.083,–

Target,log2 fold change (ibrutinib),log2 fold change [1],log2 fold change (ralimetinib),log2 fold change [2],log2 fold change [3],log2 fold change [4],log2 fold change [5],log2 fold change [6],log2 fold change [7],log2 fold change (vemurafenib),log2 fold change [8],log2 fold change (barasertib),log2 fold change [9],log2 fold change (volasertib),log2 fold change [10],log2 fold change [11],log2 fold change [12],log2 fold change (saracatinib),log2 fold change (sotrastaurin),log2 fold change [13]
"EPB41, A0A2R8Y783",0.196,0.093,–,–,–,0.057,–,–,0.034,0.129,0.063,0.112,-0.141,0.057,–,-0.136,-0.048,0.075,–,–
EPB41 isoform 4 (UniProt P11171),–,0.048,-0.056,-0.018,0.148,–,0.042,-0.001,-0.004,–,0.014,–,–,0.134,-0.079,-0.073,-0.065,–,-0.02,-0.012
EPN2 (UniProt I3L356),0.105,-0.021,–,–,–,–,–,–,0.097,–,0.212,-0.106,–,-0.026,–,-0.277,0.075,–,–,0.102
GART (UniProt C9JZG2),-0.062,0.037,0.069,-0.068,–,–,0.083,-0.052,0.022,–,-0.014,0.086,-0.021,0.06,-0.043,0.135,0.085,–,0.09,-0.114
FLT4 (UniProt P35916),0.062,0.064,0.012,-0.005,-0.057,0.038,–,-0.019,0.005,-0.069,-0.046,-0.036,-0.031,-0.042,0.135,0.018,0.08,-0.036,–,–
EID1 (UniProt Q9Y6B2),–,–,-0.06,-0.042,-0.173,-0.116,–,-0.008,–,–,–,–,0.015,–,0.001,-0.073,0.002,-0.157,–,0.05
"EIF2B5, A0A3B3ITK8",–,0.015,–,–,–,–,–,–,-0.104,–,-0.071,–,–,0.081,–,–,–,–,–,0.037
FOXJ2 (UniProt Q9P0K8),-0.045,–,0.02,-0.035,0.091,-0.129,–,0.108,–,–,–,-0.049,-0.149,–,0.1,-0.062,-0.071,-0.101,–,0.041
DYRK1A isoform 2 (UniProt Q13627),-0.063,–,0.085,-0.241,0.005,–,0.004,-0.081,–,–,–,0.006,–,–,0.308,0.085,0.221,–,0.033,–
EXO5 (UniProt Q9H790),0.111,–,0.018,-0.126,-0.025,–,0.217,-0.067,–,–,–,0.111,–,–,-0.022,–,–,–,0.128,–
FAT1 (UniProt Q14517),–,-0.109,-0.034,-0.016,-0.05,–,0.188,0.024,-0.105,–,0.022,–,0.32,0.025,-0.344,0.001,-0.036,–,-0.333,–
FAM76B (UniProt Q5HYJ3),–,-0.025,-0.005,-0.01,-0.06,-0.02,0.023,-0.002,-0.011,0.048,-0.005,–,0.04,0.005,-0.008,0.025,0.007,-0.003,0.027,-0.012
FNDC3A (UniProt Q9Y2H6),–,–,0.118,-0.207,-0.093,–,0.027,0.113,–,–,–,–,–,–,0.044,-0.451,0.138,–,-0.113,0.31
GAPVD1 (UniProt Q14C86),0.086,0.317,–,–,–,–,–,–,-0.666,–,0.116,0.078,–,-0.305,–,–,–,–,–,–
EIF2AK3 (UniProt Q9NZJ5),–,0.003,0.039,-0.191,0.012,0.037,–,-0.061,-0.07,–,-0.216,–,–,0.231,0.119,-0.063,-0.199,0.01,–,-0.052
